Screens from PubChem BioAssay.
This is a sample that favours compounds with a hit; in the whole collection about 0.82% have one here.
DUSP3 inh: DUSP3 (human) phosphatase inhibition; hit rate 0.52% among 290,000; inhibition, % at 13.3 µM; recombinant VHR phosphatase, pNPP absorbance; in the data active means inhibition above about 50%
Target sequence (P51452 whole entry, looked up): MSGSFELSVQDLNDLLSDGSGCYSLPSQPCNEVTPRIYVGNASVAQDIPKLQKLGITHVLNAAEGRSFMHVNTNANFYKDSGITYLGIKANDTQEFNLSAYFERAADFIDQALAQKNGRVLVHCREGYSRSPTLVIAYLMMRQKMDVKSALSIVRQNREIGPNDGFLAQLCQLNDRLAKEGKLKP
PrPC surface inh: inhibitors of human cell surface prion protein PrPC. TR-FRET read-out. inhibition, % at 13.8 µM. hit rate 0.43% among 370,000. AID 720596; in the data active means inhibition above about 24%; further: 0% = median of the test wells and 100% = reference compound wells
TcdB GH inh: TcdB glycohydrolase inhibition. hit rate 0.24% among 350,000. AID 652162. P18177. inhibition, % at 9.99 µM. TcdB glycohydrolase enzymatic assay, plate reader; in the data active means inhibition above about 10%
* hit, by the source's call; . = no result shown.

SMILES	DUSP3 inh	PrPC surface inh	TcdB GH inh
COc1ccc(-c2ccc3c(c2)[C@@H]2[C@@H](CCN2C(=O)C2CC2)[C@@H](CO)N3C)cc1	.	.	0
O=C(CN1CCC(n2nnc3cc(F)ccc32)CC1)NC1CC1	5	-4	.
Cc1ccc(NC(=S)N2CCC(NC(=O)c3ccc(C)cc3)CC2)cc1	-26	0	1
COc1cc2c(=O)n(CCC(=O)NCC3CCCO3)c(=O)n(CC(=O)c3ccc(Cl)cc3)c2cc1OC (configuration not stated)	51*	8	2
C[C@H](CO)N1C[C@H](C)[C@H](CN(C)S(=O)(=O)c2cn(C)cn2)Oc2cc(C3=CCCCC3)ccc2S1(=O)=O	.	.	0
Cc1cc(C)c(S(=O)(=O)Nc2ccc(N3CCOCC3)cc2)c(C)c1	11	6	-41
Cc1nc(SCc2nc3ccccc3[nH]2)c2oc3ccccc3c2n1	11	-5	.
O=C(NCC1CCCCC1)[C@H]1[C@H](CO)[C@H]2Cn3c(ccc(C4=CCCC4)c3=O)[C@@H]1N2C(=O)CC1CC1	.	.	1
CCOC(=O)c1c(P(=O)(N2CCOCC2)N2CCOCC2)noc1N	53*	-2	.
CCOc1ccc2nc(NC3=NC(C)(C)C=C(C)N3)nc(C)c2c1	14	4	.
Cc1noc(C)c1NC(=O)N(C)C[C@@H]1Oc2ncc(C#CC(C)(C)O)cc2C(=O)N([C@H](C)CO)C[C@@H]1C	.	.	-1
Cc1cc(C)nc(N(C#N)CN2C(=O)c3ccccc3S2(=O)=O)n1	2	0	.
O=C(C[C@H]1CC[C@H]2[C@@H](COC[C@@H](O)CN2C(=O)c2ccccn2)O1)NC1CCC1	.	.	8
Cc1ccc(NC(=S)N2CCC(NC(=O)c3cccc(F)c3)CC2)cc1	55*	-3	1
CC(C)Oc1ccc(CCC(=O)N/N=C/c2ccc3c(c2)OCO3)cc1	51*	5	-1
CCc1ccccc1NC(=O)C1CCCN(c2ncccn2)C1 (configuration not stated)	50*	4	1
O=C(Nc1sc2c(c1C(=O)O)CCCCC2)c1ccccc1	-12	1	8
COc1ccccc1-n1c(SCC(=O)O)nc2c(sc(=S)n2-c2ccc(Cl)c(C)c2)c1=O	18	1	13*
CCOc1ccc(NC(=O)C2CCN(S(=O)(=O)c3ccc4c(c3)C(C)(C)C(=O)N4C)CC2)cc1	-2	-10	0
C=CCN=c1scc(C)n1/N=C/c1ccc(O)c(O)c1	-17	-4	15*
CCOc1ccc(S(=O)(=O)NCc2ccccc2Cl)cc1C(N)=O	3	-2	20*
COc1cc(/C=N/n2cc(-c3ccccc3)[nH]c2=S)cc(OC)c1O	20	0	-9
CC(C)(C)C(=O)C1=C(O)C(=O)N(c2ccccc2)C1c1ccccc1 (configuration not stated)	4	15	22*
Nc1ccc2c(c1)[nH]c(=O)c1ccccc12	.	4	2
O=C(C[C@@H]1CC[C@H]2[C@@H](COC[C@@H](O)CN2C(=O)c2ccccc2)O1)Nc1ccc(-c2ccccc2)cc1	.	.	2
SMILES	DUSP3 inh	PrPC surface inh	TcdB GH inh
Cc1ccc(OCc2nnc(SCC(=O)Nc3ccc4c(c3)OCO4)n2Cc2ccco2)cc1	.	23	.
CC=Cc1ccc2n(c1=O)C[C@H]1[C@H](CO)[C@@H](C(=O)NCCC)[C@@H]2N1C(=O)C1CCCC1 (mixture of isomers)	.	.	1
COc1cc(NC(=O)CCc2nnc3ccc(N4CCN(C)CC4)nn23)cc(OC)c1	52*	7	1
C[C@H]1CN([C@@H](C)CO)C(=O)Cc2cc(NS(C)(=O)=O)ccc2O[C@H]1CN(C)Cc1ccc(-c2ccccc2)cc1	.	.	0
O=C(Cc1coc2cc(O)ccc12)NNC(=O)c1cccs1	.	0	19*
O=C(NC1(C(=O)NC2CCCC2)CCCCC1)c1ccc2c(c1)OCO2	-3	-7	.
Oc1ccc(Nc2nc(-c3ccccc3)nc3ccccc23)cc1	10	.	1
C[C@H]1CN([C@@H](C)CO)C(=O)c2cc(C#CCN(C)C)cnc2O[C@H]1CN(C)C	.	.	1
O=C(Nc1ccc(C(=O)NCCCN2CCCCC2)cc1)C1=CSCCO1	57*	-8	2
C[C@H](CO)N1C[C@H](C)[C@H](CN(C)S(=O)(=O)c2ccc(Cl)cc2)Oc2c(NC(=O)c3nc4ccccc4s3)cccc2C1=O	.	.	1
O=C(CN1CCOCC1)NCC[C@@H]1CC[C@H](NC(=O)Nc2ccc(C(F)(F)F)cc2)[C@@H](CO)O1	.	.	1
C[C@@H]1CCCCO[C@H](CN(C)Cc2ccc(Cl)c(Cl)c2)[C@H](C)CN([C@@H](C)CO)C(=O)c2cc(NC(=O)NC3CCCCC3)ccc2O1	.	.	-2
Fc1ccc(-c2nc3ccc(Br)cn3c2Cc2ccccc2)cc1	.	16	13*
O=C(Nc1nccs1)[C@H]1[C@H](CO)[C@H]2Cn3c(ccc(-c4ccccc4)c3=O)[C@H]2N1CC1CCCC1	.	.	-1
C=CCCC(=O)N1CCCC(C(=O)c2cccc(OC)c2)C1 (configuration not stated)	57*	0	0
O=C(Nc1cc(F)ccc1F)N[C@H]1CC[C@H](CCn2cc(C3CC3)nn2)O[C@@H]1CO	.	.	0
Cc1cc(/C=C(\C#N)C(=O)NCc2ccccc2)cc(C)c1O	52*	1	-1
COc1cccc(-c2ccc([C@H]3[C@@H](CO)N4CCCCN(Cc5cncnc5)C[C@H]34)cc2)c1	.	.	0
CC(C)CNC(=O)[C@@]1(C)c2ccccc2C(=O)N(Cc2ccccc2)[C@H]1c1ccc(CO)cc1	.	.	1
COc1cc2ccccc2cc1C(=O)Nc1ccc(C)cc1	-16	-3	0
CCCC#Cc1cnc2c(c1)C(=O)N([C@H](C)CO)C[C@H](C)[C@@H](CN(C)C(=O)c1ccc(F)cc1)O2	.	.	1
Cc1cc(C)n(CC(=O)N2CCCC(C(=O)c3cccc(OC(C)C)c3)C2)n1 (configuration not stated)	52*	-3	1
COc1ccc(CNS(=O)(=O)c2ccc(-c3cc(C)no3)cc2)cc1	60*	8	1
CN(C)S(=O)(=O)c1cccc(NC(=O)c2cncc(Br)c2)c1	0	10	-8
Cc1noc(C)c1NC(=O)Nc1ccc2c(c1)C(=O)N(C)[C@@H]1CC[C@@H](CC(=O)N(C)C)O[C@H]1CO2	.	.	-2
SMILES	DUSP3 inh	PrPC surface inh	TcdB GH inh
CC(=O)c1ccc(NC(=O)c2ccn(C(=O)OCC(C)C)n2)cc1	-5	5	.
COc1ccc(CN(C)C[C@@H]2OCCCC[C@@H](C)Oc3ccc(NC(=O)Nc4ccc(F)cc4)cc3C(=O)N([C@@H](C)CO)C[C@@H]2C)cc1	.	.	0
O=C(CNS(=O)(=O)c1ccccc1)N/N=C/c1ccc(O)cc1	11	4	14*
O=C(CCC1CCN(Cc2ccc(Cl)cc2)CC1)NC1CC1	70	-12	1
C[C@@H]1CN([C@@H](C)CO)C(=O)Cc2cc(NS(=O)(=O)c3ccc(F)cc3)ccc2O[C@H]1CN(C)C(=O)Nc1cccc2ccccc12	.	.	0
COc1ccc(CCNc2cc(C)[nH]c(=O)c2)cc1OC	60*	0	1
CCCn1c2ccccc2c2cn[nH]c(=O)c21	59*	15	1
COc1cc(C)ccc1OCc1cc(C(=O)N(Cc2nccn2C)C(C)C)no1	52*	-12	1
COc1cccc(NC(=O)N(C)C[C@H]2Oc3cc(-c4ccccc4OC)ccc3S(=O)(=O)N([C@@H](C)CO)C[C@H]2C)c1	.	.	0
